Laboratory results reported in article PMC5540273 (PLoS ONE, 2017).

test system: MKNK2; conditions: concentration: 1 μM, replicates: in singlicate; n = 1
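Also: KINOMEscan kinase panel screen.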

| SMILES | %Inh |
| --- | --- |
| CCn1c(-c2cccnc2O)nc2cnccc21 [SB-736715] | 1% |
| Cl.Oc1ccc(-c2nc(-c3ccccc3)[nH]c2-c2ccncc2)cc1 [SB-428218] | 0% |
| CC(=O)Nc1nc2cnc(Nc3cc(NC(=O)c4cccc(CCC#N)c4)ccc3C)nc2s1 | 0% |
| O=S(=O)(c1ccc(-c2ccnc3[nH]ccc23)cc1)N1CCCC1 [GSK846226] | 46% |
| CN1C(=O)C(Nc2ccc(Cl)c(C(=O)O)c2)=C(c2ccc(Cl)cc2)C1=O [SB-404290] | 10% |
| Fc1cc(Cl)ccc1Nc1ccnc2cc(I)ccc12 [GW551191] | 18% |
| O=c1cc(N2CCOCC2)nc2n(Cc3cccc(Cl)c3Cl)ccn12 [GSK2286295] | 1% |
| Cn1ccc2ncnc(Oc3ccc(NC(=O)Nc4ccccc4)cc3)c21 | 43% |
| COc1cc(Nc2nccc(N3CCC(NC(=O)Nc4cc(C)ccc4C)C3)n2)cc(OC)c1OC (stereo not drawn) [GSK1379762] | 37% |
| CC(C)(C)c1ccc(C(=O)Nc2cn3cc(Cl)ccc3n2)cc1 | 0% |
| COc1ccccc1CNC(=O)c1cc(C(=O)c2ccccc2C)c[nH]1 [GSK364507] | 2% |
| O=C(O)COc1ncnc2cc(-c3ccc4[nH]ncc4c3)sc12 | 13% |
| CS(=O)(=O)c1ccc(-c2nc3n(c2-c2ccncc2)CCC3)cc1 [SKF-105942] | 6% |
| Cc1c(Cn2ccn3c(=O)cc(N4CCOCC4)nc23)cccc1C(F)(F)F [GSK2289044] | 0% |
| O=C(Nc1n[nH]c2cc(-c3cccc(F)c3F)ccc12)C1CC1 [SB-733894] | 20% |
| Cc1csc(-c2nc(Nc3ccncc3)c3ccccc3n2)n1 [GW869640] | 38% |
| Cl.NC(=O)c1cccc(Nc2nccc(Nc3ccc(Oc4cccc(Cl)c4)c(Cl)c3)n2)c1 [GW659008] | 4% |
| O=C1NC(=O)C(N2CCc3ccccc32)=C1c1ccccc1Cl [SB-373598] | 0% |

| SMILES | %Inh |
| --- | --- |
| COC(=O)c1c(-c2ccccc2)c2cc(C(=O)O)ccc2c(=O)n1Cc1ccccc1 | 0% |
| Cc1cc(-c2ccc3c(c2)CC[C@@H](N[C@@H](C)c2ccccc2)C3)cnc1N.Cl [GW412617] | 3% |
| Nc1ncnc2[nH]c(-c3ccccc3)nc12 [AH5015] | 39% |
| O=C(Nc1n[nH]c2nc(-c3nccs3)c(Br)cc12)C1CC1 [SB-742251] | 51% |
| Cc1ccccc1-n1cnc2c(N)ncnc21 [SKF-97510] | 0% |
| Clc1cc(Cl)cc(Nc2ccnc(Nc3cc(Cl)cc(Cl)c3)n2)c1 [GSK175726] | 0% |
| Cn1ccc2ncnc(Oc3ccc(Nc4nc5ccccc5[nH]4)cc3)c21 | 0% |
| CCCc1ccc(S(=O)(=O)NC2CCN(c3ccnc(Nc4ccc(F)cc4)n3)C2)cc1 (stereo not drawn) [GSK1379715] | 8% |
| COc1cc2nccc(Nc3ccc(NC(=O)c4ccc(C)cc4)c(O)c3)c2cc1OC.Cl [GW440132] | 5% |
| CCn1c(-c2ccccn2)nc2cnccc21 [SB-736398] | 24% |
| Cl.O=C(Nc1cccc(-c2nn3ncccc3c2-c2ccnc(Nc3cccnc3)n2)c1)c1c(F)cccc1F [GSK312879] | 30% |
| Cc1ccc(NC(=O)Nc2cccc(Cl)c2)cc1-c1ccc(C(=O)Nc2ccncc2)cc1 [GSK1398468] | 4% |
| O=C(Nc1ccc2c(c1)OCO2)NC1CCN(c2ccnc(Nc3ccc(F)cc3)n2)C1 (stereo not drawn) [GSK1379724] | 3% |
| COc1ccc(Nc2nccc(NCCNC(=O)Nc3ccccc3F)n2)cc1 [GSK1379901] | 13% |
| COc1ccc(Nc2nccc(-c3cccc(NC(=O)c4cc5cc(F)ccc5[nH]4)c3)n2)cc1 [GSK1229782] | 0% |
| Cc1cc(N2Cc3ccccc3C2)nc(Nc2ccc(S(=O)(=O)N3CCOCC3)cc2)n1.Cl [GSK1669917] | 0% |
| COc1ccc(CNC(=O)NC2CCN(c3ccnc(Nc4cc(OC)c(OC)c(OC)c4)n3)C2)cc1 (stereo not drawn) [GSK1379748] | 30% |
| Cc1ccc(-c2cc(-c3c[nH]nc3-c3ccccn3)ccn2)cc1 [GW684088] | 1% |

test system: T1, MLCK; conditions: concentration: 1 μM, replicates: in singlicate; n = 1
T1 construct: gene MYLK3

| SMILES | %Inh |
| --- | --- |
| CCn1c(-c2cccnc2O)nc2cnccc21 [SB-736715] | 0% |
| Cl.Oc1ccc(-c2nc(-c3ccccc3)[nH]c2-c2ccncc2)cc1 [SB-428218] | 14% |
| CC(=O)Nc1nc2cnc(Nc3cc(NC(=O)c4cccc(CCC#N)c4)ccc3C)nc2s1 | 0% |
| O=S(=O)(c1ccc(-c2ccnc3[nH]ccc23)cc1)N1CCCC1 [GSK846226] | 4% |
| CN1C(=O)C(Nc2ccc(Cl)c(C(=O)O)c2)=C(c2ccc(Cl)cc2)C1=O [SB-404290] | 0% |
| Fc1cc(Cl)ccc1Nc1ccnc2cc(I)ccc12 [GW551191] | 2% |
| O=c1cc(N2CCOCC2)nc2n(Cc3cccc(Cl)c3Cl)ccn12 [GSK2286295] | 16% |
| Cn1ccc2ncnc(Oc3ccc(NC(=O)Nc4ccccc4)cc3)c21 | 0% |
| COc1cc(Nc2nccc(N3CCC(NC(=O)Nc4cc(C)ccc4C)C3)n2)cc(OC)c1OC (stereo not drawn) [GSK1379762] | 0% |
| CC(C)(C)c1ccc(C(=O)Nc2cn3cc(Cl)ccc3n2)cc1 | 54% |
| COc1ccccc1CNC(=O)c1cc(C(=O)c2ccccc2C)c[nH]1 [GSK364507] | 9% |
| O=C(O)COc1ncnc2cc(-c3ccc4[nH]ncc4c3)sc12 | 1% |
| CS(=O)(=O)c1ccc(-c2nc3n(c2-c2ccncc2)CCC3)cc1 [SKF-105942] | 0% |
| Cc1c(Cn2ccn3c(=O)cc(N4CCOCC4)nc23)cccc1C(F)(F)F [GSK2289044] | 7% |
| O=C(Nc1n[nH]c2cc(-c3cccc(F)c3F)ccc12)C1CC1 [SB-733894] | 18% |
| Cc1csc(-c2nc(Nc3ccncc3)c3ccccc3n2)n1 [GW869640] | 2% |
| Cl.NC(=O)c1cccc(Nc2nccc(Nc3ccc(Oc4cccc(Cl)c4)c(Cl)c3)n2)c1 [GW659008] | 0% |
| O=C1NC(=O)C(N2CCc3ccccc32)=C1c1ccccc1Cl [SB-373598] | 18% |

| SMILES | %Inh |
| --- | --- |
| COC(=O)c1c(-c2ccccc2)c2cc(C(=O)O)ccc2c(=O)n1Cc1ccccc1 | 0% |
| Cc1cc(-c2ccc3c(c2)CC[C@@H](N[C@@H](C)c2ccccc2)C3)cnc1N.Cl [GW412617] | 0% |
| Nc1ncnc2[nH]c(-c3ccccc3)nc12 [AH5015] | 0% |
| O=C(Nc1n[nH]c2nc(-c3nccs3)c(Br)cc12)C1CC1 [SB-742251] | 48% |
| Cc1ccccc1-n1cnc2c(N)ncnc21 [SKF-97510] | 0% |
| Clc1cc(Cl)cc(Nc2ccnc(Nc3cc(Cl)cc(Cl)c3)n2)c1 [GSK175726] | 0% |
| Cn1ccc2ncnc(Oc3ccc(Nc4nc5ccccc5[nH]4)cc3)c21 | 0% |
| CCCc1ccc(S(=O)(=O)NC2CCN(c3ccnc(Nc4ccc(F)cc4)n3)C2)cc1 (stereo not drawn) [GSK1379715] | 0% |
| COc1cc2nccc(Nc3ccc(NC(=O)c4ccc(C)cc4)c(O)c3)c2cc1OC.Cl [GW440132] | 0% |
| CCn1c(-c2ccccn2)nc2cnccc21 [SB-736398] | 0% |
| Cl.O=C(Nc1cccc(-c2nn3ncccc3c2-c2ccnc(Nc3cccnc3)n2)c1)c1c(F)cccc1F [GSK312879] | 0% |
| Cc1ccc(NC(=O)Nc2cccc(Cl)c2)cc1-c1ccc(C(=O)Nc2ccncc2)cc1 [GSK1398468] | 0% |
| O=C(Nc1ccc2c(c1)OCO2)NC1CCN(c2ccnc(Nc3ccc(F)cc3)n2)C1 (stereo not drawn) [GSK1379724] | 0% |
| COc1ccc(Nc2nccc(NCCNC(=O)Nc3ccccc3F)n2)cc1 [GSK1379901] | 0% |
| COc1ccc(Nc2nccc(-c3cccc(NC(=O)c4cc5cc(F)ccc5[nH]4)c3)n2)cc1 [GSK1229782] | 9% |
| Cc1cc(N2Cc3ccccc3C2)nc(Nc2ccc(S(=O)(=O)N3CCOCC3)cc2)n1.Cl [GSK1669917] | 0% |
| COc1ccc(CNC(=O)NC2CCN(c3ccnc(Nc4cc(OC)c(OC)c(OC)c4)n3)C2)cc1 (stereo not drawn) [GSK1379748] | 0% |
| Cc1ccc(-c2cc(-c3c[nH]nc3-c3ccccn3)ccn2)cc1 [GW684088] | 0% |
